# From paper PMC5700166
# Residue numbers refer to the chain shown, from its start.
# Experiments:
# Experiment in all cases: protein-binding microarray (PBM); PBM: ~300 nM protein, 6 mM HEPES pH 7.8, 80 mM KCl, 0.5 mM EDTA, 0.5 mM EGTA, 6% glycerol, 35 ng/ul poly-dIdC, 1% milk, 1 h, room temperature; Ap Aiptasia and Nv Nematostella (sea anemones) / Co Capsaspora / Aq Amphimedon (sponge) / Dm Drosophila / Hu human; RHD is the Rel homology domain; high values mean tight binding
# Conditions in all cases: dsDNA, one strand shown
# GST-Ap-NF-kB RHD = biological target: T1, GST-Ap-NF-kB RHD (Exaiptasia pallida (Aiptasia), UniProt A0A913YAJ5 2-422)
# T1 sequence: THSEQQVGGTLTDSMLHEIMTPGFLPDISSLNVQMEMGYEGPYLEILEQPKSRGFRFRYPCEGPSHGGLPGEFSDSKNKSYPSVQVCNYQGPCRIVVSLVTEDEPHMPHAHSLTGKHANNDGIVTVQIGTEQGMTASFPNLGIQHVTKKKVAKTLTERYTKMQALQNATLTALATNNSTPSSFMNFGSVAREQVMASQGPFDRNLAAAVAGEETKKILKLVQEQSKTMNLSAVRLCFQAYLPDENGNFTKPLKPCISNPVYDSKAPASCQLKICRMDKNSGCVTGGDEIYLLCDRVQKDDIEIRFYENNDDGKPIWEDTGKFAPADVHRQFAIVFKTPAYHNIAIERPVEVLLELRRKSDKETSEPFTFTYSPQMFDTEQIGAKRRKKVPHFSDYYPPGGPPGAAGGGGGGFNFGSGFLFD
# [1] = biological target: T2, GST-Nv-NF-kB (Cys allele) (Nematostella vectensis, UniProt E5G601 2-411)
# T2 sequence: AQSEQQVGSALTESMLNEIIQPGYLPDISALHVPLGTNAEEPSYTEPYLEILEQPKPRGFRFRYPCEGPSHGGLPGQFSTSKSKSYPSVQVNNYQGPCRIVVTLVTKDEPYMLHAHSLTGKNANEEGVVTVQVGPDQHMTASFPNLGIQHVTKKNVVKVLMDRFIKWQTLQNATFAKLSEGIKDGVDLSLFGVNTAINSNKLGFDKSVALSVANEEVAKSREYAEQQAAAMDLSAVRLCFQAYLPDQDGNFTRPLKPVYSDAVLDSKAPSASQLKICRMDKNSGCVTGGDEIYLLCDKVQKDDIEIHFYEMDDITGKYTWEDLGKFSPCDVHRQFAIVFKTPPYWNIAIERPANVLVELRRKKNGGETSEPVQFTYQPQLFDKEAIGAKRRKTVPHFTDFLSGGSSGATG
# [2] = biological target: T3, GST-Nv-NF-kB (Ser allele) (Nematostella vectensis, UniProt A7UNT2 2-411)
# T3 sequence: T2 sequence with Q21R, C66S, S207N, E215Q, V217A, E225K, A268E, D399E
# GST-Co-NF-kB = biological target: T4, GST-Co-NF-kB (Capsaspora owczarzaki, UniProt F1ARL5 200-546)
# T4 sequence: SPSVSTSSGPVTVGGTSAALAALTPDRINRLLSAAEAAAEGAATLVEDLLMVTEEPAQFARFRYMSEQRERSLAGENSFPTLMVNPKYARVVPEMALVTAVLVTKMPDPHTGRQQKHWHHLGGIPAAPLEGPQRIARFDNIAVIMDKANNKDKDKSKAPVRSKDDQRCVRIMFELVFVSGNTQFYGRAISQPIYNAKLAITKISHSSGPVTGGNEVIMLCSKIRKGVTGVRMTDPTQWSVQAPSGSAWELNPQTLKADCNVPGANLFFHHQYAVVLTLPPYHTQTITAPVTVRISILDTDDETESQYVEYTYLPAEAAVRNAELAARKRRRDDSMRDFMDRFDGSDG
# GST-Dm-Relish = biological target: T5, GST-Dm-Relish (Drosophila melanogaster, UniProt Q94527 99-473)
# T5 sequence: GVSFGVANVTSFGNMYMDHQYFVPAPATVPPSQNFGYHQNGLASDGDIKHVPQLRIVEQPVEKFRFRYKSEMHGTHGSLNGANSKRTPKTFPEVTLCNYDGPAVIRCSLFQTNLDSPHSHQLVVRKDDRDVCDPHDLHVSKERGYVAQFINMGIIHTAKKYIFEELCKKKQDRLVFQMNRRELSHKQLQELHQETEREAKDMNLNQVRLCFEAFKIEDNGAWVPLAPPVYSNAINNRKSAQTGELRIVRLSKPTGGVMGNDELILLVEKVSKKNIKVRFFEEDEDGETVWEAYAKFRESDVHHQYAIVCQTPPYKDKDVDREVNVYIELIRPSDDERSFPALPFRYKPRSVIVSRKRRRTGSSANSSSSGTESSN
# GST-Aq-NF-kB = biological target: T6, GST-Aq-NF-kB (Amphimedon queenslandica, UniProt A9Y5G7 2-389)
# T6 sequence: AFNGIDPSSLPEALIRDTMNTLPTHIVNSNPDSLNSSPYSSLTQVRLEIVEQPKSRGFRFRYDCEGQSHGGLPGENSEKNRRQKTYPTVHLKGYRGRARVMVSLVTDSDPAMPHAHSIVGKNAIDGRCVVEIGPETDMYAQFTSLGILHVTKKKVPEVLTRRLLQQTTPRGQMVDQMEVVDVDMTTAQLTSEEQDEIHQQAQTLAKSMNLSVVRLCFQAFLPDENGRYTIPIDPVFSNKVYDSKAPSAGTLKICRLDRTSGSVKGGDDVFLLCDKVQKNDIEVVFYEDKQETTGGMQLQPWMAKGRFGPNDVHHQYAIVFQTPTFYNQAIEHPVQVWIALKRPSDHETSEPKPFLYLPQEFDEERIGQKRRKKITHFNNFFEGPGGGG
Sequence,binding signal (GST-Ap-NF-kB RHD),binding signal [1],binding signal [2],binding signal (GST-Co-NF-kB),binding signal (GST-Dm-Relish),binding signal (GST-Aq-NF-kB)
CCGATTAACATCAATAAATTCCCTGATGTTAATCGGGTCTTGATTCGCTTGACGCTGCTG,4.18 z-score,7.04 z-score,7.28 z-score,4.25 z-score,5.85 z-score,5.34 z-score
CCGATTAACATCAATAGTTCCCCTGATGTTAATCGGGTCTTGATTCGCTTGACGCTGCTG,6.43 z-score,6.96 z-score,8.51 z-score,7.79 z-score,6.77 z-score,5.01 z-score
CCGATTAACATCAAATTCCCACGTGATGTTAATCGGGTCTTGATTCGCTTGACGCTGCTG,2.06 z-score,3.63 z-score,3.63 z-score,2.77 z-score,3.95 z-score,2.61 z-score
CCGATTAACATCAGGAAAGTACCTGATGTTAATCGGGTCTTGATTCGCTTGACGCTGCTG,3.4 z-score,5.99 z-score,8.2 z-score,,8.08 z-score,6.27 z-score
CCGATTAACATCAGAGTTTCCCATGATGTTAATCGGGTCTTGATTCGCTTGACGCTGCTG,3.08 z-score,3.42 z-score,,3.76 z-score,,3.07 z-score
CCGATTAACATCAGCCCCCCCCCTGATGTTAATCGGGTCTTGATTCGCTTGACGCTGCTG,4.45 z-score,5.13 z-score,3.95 z-score,5.44 z-score,4.51 z-score,5.11 z-score
CCGATTAACATCAACCTCCCCCCTGATGTTAATCGGGTCTTGATTCGCTTGACGCTGCTG,5.79 z-score,3.9 z-score,3.61 z-score,6.38 z-score,4.38 z-score,4.25 z-score
CCGATTAACATCACATTTCCCCATGATGTTAATCGGGTCTTGATTCGCTTGACGCTGCTG,4.9 z-score,6.14 z-score,8.95 z-score,7.21 z-score,2.25 z-score,3.87 z-score
CCGATTAACATCAGGGGAGATTATGATGTTAATCGGGTCTTGATTCGCTTGACGCTGCTG,6.83 z-score,5.48 z-score,6.7 z-score,5.91 z-score,2.68 z-score,4.52 z-score
CCGATTAACATCAGACATTCCCATGATGTTAATCGGGTCTTGATTCGCTTGACGCTGCTG,1.46 z-score,2.27 z-score,,1.37 z-score,,2.26 z-score
